Data taken from PubChem BioAssay AID1159580 (chemical genetic matrix, 2015).
Where “and” joins values, the source holds several entries; their conditions need not be identical. Identical values can stand only once. Among all 5,500 compounds or so, about 2,000 (36%) were called active. Another 18% or so got no clear call; they are omitted. No stated cut-off is given here; in the data, active means normalized growth mostly below about 0.91 (no sharp cut-off); inconclusive means no clear call, values can overlap the other calls; inactive means mostly above about 0.92. The list shows a part of the results.

Assay: chemical genetic growth profiling, strain panel (AID 1159580);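 further: tested at 20 µM; growth read once vehicle control cultures reached saturation at 30 °C; 1 = growth at the plate median or of vehicle wells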
Details: S. cerevisiae deletion strains, growth OD

Measured: normalized growth

O=C1c2cccc(O)c2C(=O)c2c(O)cccc21
0.74 (active) and 0.875 (inactive): locus YHR030C, strain SLT2, stronger effect = lower value
inactive: locus YAL030W, strain snc1, stronger effect = lower value 0.935 | locus YBL061C, strain skt5, stronger effect = lower value 0.929 | locus YBR171W, strain sec66, stronger effect = lower value 0.939 | locus YCL011C, strain gbp2, stronger effect = lower value 0.928 | locus YCL061C, strain MRC1, stronger effect = lower value 0.928 | locus YCL069W, strain vba3, stronger effect = lower value 0.951 | locus YCR088W, strain abp1, stronger effect = lower value 0.97 | locus YDL040C, strain nat1, stronger effect = lower value 0.952 | locus YDR001C, strain nth1, stronger effect = lower value 0.977 | locus YDR297W, strain sur2, stronger effect = lower value 0.949 | locus YEL037C, strain rad23, stronger effect = lower value 0.936 | locus YEL061C, strain CIN8 (second series), stronger effect = lower value 0.957 | locus YER111C, strain swi4, stronger effect = lower value 0.956 | locus YGL173C, strain kem1, stronger effect = lower value 0.947 | locus YGL227W, strain vid30, stronger effect = lower value 0.994 | locus YHR079C, strain IRE1, stronger effect = lower value 0.899 | locus YHR094C, strain hxt1, stronger effect = lower value 0.95 | locus YIL073C, strain SPO22, stronger effect = lower value 0.764 | locus YJL092W, strain hpr5, stronger effect = lower value 0.946 | locus YJL129C, strain trk1, stronger effect = lower value 1.02 | locus YJL134W, strain LCB3, stronger effect = lower value 0.951 | locus YJL154C, strain vps35, stronger effect = lower value 0.955 | locus YKL068W, stronger effect = lower value 0.967 | locus YKL085W, strain MDH1 (second series), stronger effect = lower value 0.944 | locus YKL085W, strain MDH1, stronger effect = lower value 0.944 | locus YKR026C, strain gcn3, stronger effect = lower value 0.97 | locus YKR091W, strain srl3, stronger effect = lower value 0.97 | locus YLL001W, strain dnm1, stronger effect = lower value 0.903 | locus YLL026W, stronger effect = lower value 0.941 | locus YLL041C, strain sdh2, stronger effect = lower value 0.953 | locus YLR102C, strain apc9, stronger effect = lower value 0.961 | locus YLR113W, strain HOG1, stronger effect = lower value 1 | locus YLR342W, strain FKS1 (second series), stronger effect = lower value 0.923 | locus YLR342W, strain FKS1, stronger effect = lower value 0.975 | locus YLR357W, strain rsc2, stronger effect = lower value 0.995 | locus YLR384C, strain iki3, stronger effect = lower value 0.936 | locus YMR125W, strain sto1, stronger effect = lower value 0.959 | locus YMR129W, stronger effect = lower value 0.972 | locus YMR205C, strain PFK2, stronger effect = lower value 0.96 | locus YMR307W, strain GAS1, stronger effect = lower value 0.677 | locus YNL183C, strain NPR1, stronger effect = lower value 0.836 | locus YNL322C, strain KRE1 (second series), stronger effect = lower value 0.965 | locus YNR049C, strain mso1, stronger effect = lower value 0.942 | locus YOL012C, strain htz1 0.695 | locus YOR080W, strain dia2, stronger effect = lower value 0.948 | locus YOR231W, strain MKK1, stronger effect = lower value 0.895 | locus YOR265W, strain rbl2, stronger effect = lower value 0.935 | locus YOR316C, strain cot1, stronger effect = lower value 0.941 | locus YPL078C, strain atp4, stronger effect = lower value 0.897 | locus YPL256C, strain CLN2, stronger effect = lower value 0.996 | locus YPR119W, strain clb2, stronger effect = lower value 0.931 | locus YPR141C, strain kar3, stronger effect = lower value 0.966
active: locus YAL013W, strain DEP1, stronger effect = lower value 0.799 | locus YAL021C, strain ccr4, stronger effect = lower value 0.837 | locus YAL026C, strain drs2, stronger effect = lower value 0.823 | locus YBR009C, strain hhf1, stronger effect = lower value 0.821 | locus YBR021W, strain FUR4, stronger effect = lower value 1.18 [resistant] | locus YBR023C, strain chs3, stronger effect = lower value 0.909 | locus YBR229C, strain ROT2, stronger effect = lower value 0.898 | locus YBR231C, strain swc5, stronger effect = lower value 0.733 | locus YBR279W, strain paf1, stronger effect = lower value 0.905 | locus YCL016C, strain dcc1, stronger effect = lower value 0.77 | locus YCL029C, strain bik1, stronger effect = lower value 0.808 | locus YDL005C, strain med2, stronger effect = lower value 0.167 | locus YDL035C, strain GPR1, stronger effect = lower value 0.703 | locus YDL074C, strain BRE1, stronger effect = lower value 0.658 | locus YDL101C, strain DUN1, stronger effect = lower value 0.616 | locus YDL185W, strain tfp1, stronger effect = lower value 0.789 | locus YDL192W, strain arf1, stronger effect = lower value 0.628 | locus YDR069C, strain doa4, stronger effect = lower value 0.768 | locus YDR101C, strain arx1, stronger effect = lower value 0.745 | locus YDR137W, strain rgp1, stronger effect = lower value 0.268 | locus YDR150W, strain NUM1, stronger effect = lower value 0.861 | locus YDR159W, strain sac3, stronger effect = lower value 0.705 | locus YDR162C, strain NBP2, stronger effect = lower value 0.344 | locus YDR195W, strain ref2 1.22 [resistant] | locus YDR318W, strain mcm21, stronger effect = lower value 0.772 | locus YDR334W, strain swr1, stronger effect = lower value 0.831 | locus YDR335W, strain msn5, stronger effect = lower value 0.85 | locus YDR388W, stronger effect = lower value 0.728 | locus YDR392W, strain spt3, stronger effect = lower value 0.64 | locus YDR502C, strain sam2, stronger effect = lower value 0.673 | locus YEL003W, strain gim4, stronger effect = lower value 0.834 | locus YEL061C, strain CIN8, stronger effect = lower value 0.747 | locus YER015W, strain faa2, stronger effect = lower value 0.911 | locus YER016W, strain bim1, stronger effect = lower value 0.864 | locus YER110C, stronger effect = lower value 0.885 | locus YER155C, strain BEM2 (second series), stronger effect = lower value 0.806 | locus YER155C, strain BEM2, stronger effect = lower value 0.835 | locus YER167W, strain BCK2, stronger effect = lower value 0.77 | locus YFR010W, strain ubp6, stronger effect = lower value 0.862 | locus YGL078C, strain dbp3, stronger effect = lower value 0.874 | locus YGL086W, strain mad1, stronger effect = lower value 0.781 | locus YGL167C, strain pmr1, stronger effect = lower value 0.612 | locus YGL240W, strain doc1, stronger effect = lower value 0.886 | locus YGL248W, strain PDE1, stronger effect = lower value 0.685 | locus YGL253W, strain hxk2, stronger effect = lower value 0.79 | locus YGR078C, strain PAC10, stronger effect = lower value 0.669 | locus YGR135W, strain pre9, stronger effect = lower value 0.698 | locus YGR252W, strain gcn5, stronger effect = lower value 0.625 | locus YHR013C, strain ard1, stronger effect = lower value 0.701 | locus YHR027C, strain rpn1, stronger effect = lower value 0.81 | locus YHR079C, strain IRE1 (second series), stronger effect = lower value 0.915 | locus YHR129C, strain ARP1, stronger effect = lower value 0.777 | locus YHR142W, strain chs7, stronger effect = lower value 0.857 | locus YHR200W, strain rpn10, stronger effect = lower value 0.732 | locus YIL066C, strain RNR3, stronger effect = lower value 0.59 | locus YIL125W, strain kgd1, stronger effect = lower value 0.872 | locus YIR030C, strain dcg1, stronger effect = lower value 0.896 | locus YJL095W, strain BCK1 (second series), stronger effect = lower value 0.878 | locus YJL095W, strain BCK1, stronger effect = lower value 0.379 and 0.881 | locus YJL115W, strain asf1, stronger effect = lower value 0.819 | locus YJL164C, strain tpk1, stronger effect = lower value 0.833 | locus YJL166W, strain qcr8, stronger effect = lower value 0.812 | locus YJL168C, strain set2, stronger effect = lower value 0.927 | locus YJL187C, strain SWE1 (second series), stronger effect = lower value 0.611 | locus YJL187C, strain SWE1, stronger effect = lower value 0.914 | locus YJR043C, strain POL32, stronger effect = lower value 0.767 | locus YJR066W, strain TOR1, stronger effect = lower value 0.796 | locus YKL009W, strain mrt4, stronger effect = lower value 0.844 | locus YKL160W, strain elf1, stronger effect = lower value 0.835 | locus YKL190W, strain CNB1, stronger effect = lower value 0.697 | locus YKR001C, strain vps1, stronger effect = lower value 0.405 | locus YLR027C, strain aat2, stronger effect = lower value 0.878 | locus YLR039C, strain RIC1, stronger effect = lower value 0.178 | locus YLR058C, strain SHM2, stronger effect = lower value 0.684 | locus YLR221C, strain rsa3, stronger effect = lower value 0.856 | locus YLR258W, strain gsy2, stronger effect = lower value 0.909 | locus YLR262C, strain YPT6 (second series), stronger effect = lower value 0.406 | locus YLR262C, strain YPT6, stronger effect = lower value 0.24 | locus YLR268W, strain sec22, stronger effect = lower value 0.606 | locus YLR320W, strain mms22, stronger effect = lower value 0.435 | locus YLR330W, strain CHS5, stronger effect = lower value 0.688 | locus YLR371W, strain rom2, stronger effect = lower value 0.789 | locus YLR418C, strain cdc73, stronger effect = lower value 0.401 | locus YML016C, strain PPZ1, stronger effect = lower value 0.82 | locus YML032C, strain rad52, stronger effect = lower value 0.291 | locus YML120C, strain ndi1, stronger effect = lower value 0.866 | locus YML124C, strain tub3, stronger effect = lower value 0.802 | locus YMR058W, strain fet3, stronger effect = lower value 0.747 | locus YMR078C, strain ctf18, stronger effect = lower value 0.841 | locus YMR223W, strain ubp8, stronger effect = lower value 0.668 | locus YMR231W, strain pep5, stronger effect = lower value 0.882 | locus YMR263W, strain SAP30, stronger effect = lower value 0.756 | locus YNL067W, strain RPL9B, stronger effect = lower value 0.699 | locus YNL071W, strain lat1, stronger effect = lower value 0.831 | locus YNL128W, strain TEP1, stronger effect = lower value 0.638 | locus YNL153C, strain GIM3, stronger effect = lower value 0.568 | locus YNL209W, strain ssb2, stronger effect = lower value 0.879 | locus YNL233W, strain BNI4, stronger effect = lower value 0.729 | locus YNL248C, strain rpa49, stronger effect = lower value 0.55 | locus YNL250W, strain rad50, stronger effect = lower value 0.463 | locus YNL271C, strain bni1, stronger effect = lower value 0.847 | locus YNL298W, strain CLA4, stronger effect = lower value 0.823 | locus YNL307C, strain MCK1, stronger effect = lower value 0.669 | locus YNL322C, strain KRE1, stronger effect = lower value 0.803 | locus YNR052C, strain pop2, stronger effect = lower value 0.59 | locus YOL147C, strain pex11, stronger effect = lower value 0.749 | locus YOR001W, strain rrp6, stronger effect = lower value 0.855 | locus YOR061W, strain CKA2, stronger effect = lower value 0.847 | locus YOR069W, strain VPS5, stronger effect = lower value 0.79 | locus YOR070C, strain gyp1, stronger effect = lower value 0.874 | locus YOR083W, strain WHI5, stronger effect = lower value 0.793 | locus YOR106W, strain vam3, stronger effect = lower value 0.577 | locus YOR136W, strain idh2, stronger effect = lower value 0.845 | locus YOR144C, strain elg1, stronger effect = lower value 0.886 | locus YOR184W, strain ser1, stronger effect = lower value 0.375 | locus YOR270C, strain vph1, stronger effect = lower value 0.364 | locus YOR290C, strain snf2, stronger effect = lower value 0.796 | locus YPL051W, strain arl3, stronger effect = lower value 0.737 | locus YPL106C, strain sse1, stronger effect = lower value 0.705 | locus YPL240C, strain hsp82, stronger effect = lower value 0.909 | locus YPL241C, strain CIN2, stronger effect = lower value 0.847 | locus YPR163C, strain tif3, stronger effect = lower value 0.775 | locus YPR167C, strain met16, stronger effect = lower value 0.851 | strain wtn01, stronger effect = lower value 0.752
